Read-out in experiment [1]: Monocyte Chemoattractant Protein-1 (MCP1), CCL2 (gene 6347)
The experiment in a line: BSK_SAg_MCP1: BioMAP Diversity Plus: SAg Assay for Monocyte Chemoattractant Protein-1 (MCP1) Biomarker Activity (AID 2283090). The following applies: primary human HUVEC with PBMC; actives raise or lower the signal. In outline:
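Values derive from bidirectional fitting of ELISA-measured MCP1 against DMSO controls. Readings were taken 24 h after dosing human vascular endothelial cells co-cultured with peripheral blood mononuclear cells under superantigen stimulation.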

Read-out in experiment [2]: E-selectin (Homo sapiens) (UniProt P16581)
Description: BSK_SAg_Eselectin: BioMAP Diversity Plus: SAg Assay for Eselectin Biomarker Activity (AID 2283091). The following applies: primary human HUVEC with PBMC; actives raise or lower the signal. A digest of the protocol:
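E-selectin ELISA readout at 24 h post-dosing in human umbilical vein endothelial cell/PBMC co-culture; gain or loss of signal fitted relative to DMSO baseline.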

Read-out in experiment [3]: Monokine induced gamma interferon (MIG), CXCL9 (gene 4283)
The experiment in a line: BSK_SAg_MIG: BioMAP Diversity Plus: SAg Assay for Monokine induced gamma interferon (MIG) Biomarker Activity (AID 2283092). The following applies: primary human HUVEC with PBMC; actives raise or lower the signal. A digest of the protocol:
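ELISA readout of MIG/CXCL9; primary human umbilical vein endothelial cells co-cultured with peripheral blood mononuclear cells; 24 h post-dose; gain/loss fit vs DMSO baseline.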

Experiment [4] in a line: BSK_SAg_PBMCCytotoxicity: PBMC Cytotoxicity Assessment in the BioMAP Diversity Plus: SAg Assay (AID 2283093).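 For AC50: PBMC superantigen activated with SEB plus TSST-1 one hour after compound addition.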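 Note: fitted both ways against DMSO so a hit may be loss or gain of signal.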 The note with it: primary human HUVEC with PBMC. In outline:
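PBMC viability by Alamar Blue reduction, fluorescence read at 546/580 nm after 6 h dye exposure. Cells were dosed 1 h before SEB plus TSST-1 activation (20 ng/mL final each), then held 90 h; endothelial/PBMC human co-culture.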

Read-out in experiment [5]: Interleukin-8 (IL8), CXCL8 (gene 3576)
Description: BSK_SAg_IL8: BioMAP Diversity Plus: SAg Assay for Interleukin-8 (IL8) Biomarker Activity (AID 2283094). The note with it: primary human HUVEC with PBMC; actives raise or lower the signal. In outline:
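ELISA readout of IL-8 from a superantigen-activated endothelial/PBMC primary human co-culture, taken 24 h post-dosing and fitted in both directions against DMSO; parallel SRB total-protein staining flags overt cytotoxicity.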

A short description of experiment [6]: BSK_SAg_SRB: Viability Assessment in the BioMAP Diversity Plus: SAg Assay (AID 2283096).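 Note: cells read one day after compound addition; hits may be either gain or loss of signal compared with DMSO.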 The following applies: primary human HUVEC with PBMC. A digest of the protocol:
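Compounds were added to a human vascular co-culture of umbilical vein endothelium and PBMC. After 24 h, parallel cultures were fixed with 10% TCA, stained with 0.1% sulforhodamine B and read at 560 nm. Gain or loss of signal was fitted relative to DMSO.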

For experiment [7], the target named is human CYP19A1, CYP19A1 (gene 1588) (UniProt P11511). The experiment in a line: NVS_ADME_hCYP19A1: NovaScreen (NVS) CYP450-related Enzyme Activity (ADME) Assay for human CYP19A1 (AID 2283098; active = hit-call score of the fitted dose curve at least 0.9, where 1 is the maximum;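 for AC50: potency for inhibitors seen as loss of fluorescent enzyme signal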). A digest of the protocol:
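Fluorescence intensity read-out; activity taken as signal loss relative to acetonitrile vehicle. Extracted enzyme, specific substrate, no cells, 0.5 h exposure. Duplicate single-point screen at 10 uM, then concentration–response follow-up for actives.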

Experiment [8] has as its target human CYP1A1, CYP1A1 (gene 1543) (UniProt P04798). The experiment in a line: NVS_ADME_hCYP1A1: NovaScreen (NVS) CYP450-related Enzyme Activity (ADME) Assay for human CYP1A1 (AID 2283100; active = hit-call score of the fitted dose curve at least 0.9, where 1 is the maximum). In outline:
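Read-out: fluorescence intensity from enzymatic turnover of substrate by recombinant CYP1A1, loss of signal indicating inhibition. Incubation 1 h post-dose. Primary single-point 10 uM in duplicate; actives rerun singly with top concentration 20 uM.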

For 20 compounds, outcome and AC50 results are on record in PubChem BioAssay (EPA / NIEHS).

A word on the AC50: it is the concentration giving half of the maximal activity seen.

Records with an inconclusive call do not appear. The source made the active and inactive calls. Rule for the calls, unless noted: active = hit-call score of the fitted dose curve at least 0.9, where 1 is the maximum; inactive = score below 0.9.

human CYP19A1, CYP19A1 (gene 1588), sequence (P11511 whole entry, looked up): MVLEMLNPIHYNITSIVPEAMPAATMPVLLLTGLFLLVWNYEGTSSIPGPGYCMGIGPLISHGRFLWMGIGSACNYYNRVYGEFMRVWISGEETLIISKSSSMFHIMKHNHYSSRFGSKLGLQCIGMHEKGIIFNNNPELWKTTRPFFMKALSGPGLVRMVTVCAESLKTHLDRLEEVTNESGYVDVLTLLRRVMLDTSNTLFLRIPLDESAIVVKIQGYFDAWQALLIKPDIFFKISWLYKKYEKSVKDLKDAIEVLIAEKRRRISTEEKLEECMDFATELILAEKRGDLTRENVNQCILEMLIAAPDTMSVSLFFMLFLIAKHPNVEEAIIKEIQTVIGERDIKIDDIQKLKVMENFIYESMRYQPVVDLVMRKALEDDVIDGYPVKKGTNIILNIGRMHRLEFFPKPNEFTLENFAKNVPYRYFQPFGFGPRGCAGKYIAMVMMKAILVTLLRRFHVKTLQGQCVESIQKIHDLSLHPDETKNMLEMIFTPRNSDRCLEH
E-selectin (Homo sapiens), sequence (P16581 whole entry, looked up): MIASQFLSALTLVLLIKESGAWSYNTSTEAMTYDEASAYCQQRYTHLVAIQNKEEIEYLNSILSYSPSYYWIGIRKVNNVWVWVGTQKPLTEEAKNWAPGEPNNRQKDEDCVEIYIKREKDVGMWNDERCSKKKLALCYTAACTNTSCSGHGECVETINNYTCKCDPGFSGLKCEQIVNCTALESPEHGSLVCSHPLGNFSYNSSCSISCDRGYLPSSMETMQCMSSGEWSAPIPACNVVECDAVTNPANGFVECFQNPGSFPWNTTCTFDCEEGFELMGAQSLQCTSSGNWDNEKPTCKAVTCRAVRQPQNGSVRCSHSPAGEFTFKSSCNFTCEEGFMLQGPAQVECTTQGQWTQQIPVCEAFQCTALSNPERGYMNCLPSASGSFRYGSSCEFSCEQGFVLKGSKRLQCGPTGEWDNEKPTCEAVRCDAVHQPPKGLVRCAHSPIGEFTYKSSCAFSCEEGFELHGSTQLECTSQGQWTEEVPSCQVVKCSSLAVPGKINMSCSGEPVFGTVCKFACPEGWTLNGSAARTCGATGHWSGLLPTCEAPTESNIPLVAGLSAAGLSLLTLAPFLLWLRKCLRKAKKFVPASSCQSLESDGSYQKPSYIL
human CYP1A1, CYP1A1 (gene 1543), sequence (P04798 whole entry, looked up): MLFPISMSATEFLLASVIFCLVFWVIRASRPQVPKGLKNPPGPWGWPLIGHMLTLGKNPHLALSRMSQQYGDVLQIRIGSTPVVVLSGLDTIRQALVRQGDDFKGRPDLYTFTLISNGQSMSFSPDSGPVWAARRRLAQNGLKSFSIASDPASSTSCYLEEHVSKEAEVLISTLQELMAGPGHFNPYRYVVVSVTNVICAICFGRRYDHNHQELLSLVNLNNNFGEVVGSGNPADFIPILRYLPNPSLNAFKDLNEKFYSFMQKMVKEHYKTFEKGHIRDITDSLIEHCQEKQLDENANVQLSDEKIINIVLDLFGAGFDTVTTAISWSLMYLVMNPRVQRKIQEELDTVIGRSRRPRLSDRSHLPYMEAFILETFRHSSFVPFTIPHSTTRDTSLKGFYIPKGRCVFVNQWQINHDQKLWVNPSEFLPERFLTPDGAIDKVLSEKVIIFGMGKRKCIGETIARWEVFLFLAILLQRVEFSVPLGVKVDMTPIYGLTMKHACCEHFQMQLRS

For the compound `CNC(=O)ON=C(C)SC`, the result in experiment [1], in experiment [2], in experiment [3], in experiment [4], in experiment [5] and in experiment [6] was inactive. The compound was classed as inactive in experiment [7].
Consider `CCOP(=O)(SC(C)CC)N1CCSC1=O` (centres undefined), for which the outcome in experiment [1], in experiment [2], in experiment [3], in experiment [4] and in experiment [6] was inactive.
On to `C[N+]1(C)CCCCC1`, for which the outcome in experiment [1], in experiment [2], in experiment [3], in experiment [4], in experiment [5] and in experiment [6] was inactive.
Regarding `CCCCOC(=O)c1ccccc1C(=O)O`, the outcome in experiment [1], in experiment [2], in experiment [3], in experiment [4], in experiment [5] and in experiment [6] was inactive. The result in experiment [7] was inactive.
Take `Cc1nn(-c2cc(NS(C)(=O)=O)c(Cl)cc2Cl)c(=O)n1C(F)F`: the outcome in experiment [1], in experiment [2], in experiment [3], in experiment [4], in experiment [5] and in experiment [6] was inactive.
As to `CN(C)NC(=O)CCC(=O)O`, the outcome in experiment [1], in experiment [2], in experiment [3], in experiment [4], in experiment [5] and in experiment [6] was inactive.
For the compound `CC1=NNC(=O)N(/N=C/c2cccnc2)C1`, the outcome in experiment [1], in experiment [2], in experiment [3], in experiment [4], in experiment [5] and in experiment [6] was inactive.
For `CCCSP(=O)(OCC)Oc1ccc(Br)cc1Cl` (centres undefined), the AC50 was 25.5 µM (active) in experiment [2]; 36.5 µM (active) in experiment [3]; 32.9 µM (active) in experiment [4]; 26.3 µM (active) in experiment [5]; 11.7 µM (active) in experiment [6].
With `CCCOc1nn(C(=O)NS(=O)(=O)c2ccccc2C(=O)OC)c(=O)n1C`, the result in experiment [1], in experiment [2], in experiment [3], in experiment [4], in experiment [5] and in experiment [6] was inactive.
As for `CCOP(=S)(OCC)Oc1ccc([N+](=O)[O-])cc1`, the outcome in experiment [1], in experiment [3], in experiment [4], in experiment [5], in experiment [6] and in experiment [7] was inactive. Moreover, the AC50 in experiment [2] was 32.8 µM (active); in experiment [8], 3.28 µM (active).
For `CN1COCN(Cc2cnc(Cl)s2)C1=N[N+](=O)[O-]`, the result in experiment [1], in experiment [2], in experiment [3], in experiment [4], in experiment [5] and in experiment [6] was inactive.
Consider `CCOP(=S)(OCC)OC(Cl)C(Cl)(Cl)Cl` (centres undefined), for which the result in experiment [1] and in experiment [3] was inactive. For the same compound, the AC50 is 31.2 µM (active) in experiment [2], 29.9 µM (active) in experiment [4], 25.9 µM (active) in experiment [5] and 13 µM (active) in experiment [6].
As for `CCCCN(CC)c1c([N+](=O)[O-])cc(C(F)(F)F)cc1[N+](=O)[O-]`, the result in experiment [1], in experiment [3], in experiment [5] and in experiment [6] was inactive. The values for the AC50 in experiment [2], in experiment [4] and in experiment [7] were 27.6 µM (active), 24.4 µM (active) and 1.93 µM (active), respectively.
On to `CSC1=N[C@@](C)(c2ccccc2)C(=O)N1Nc1ccccc1`, for which the AC50 was 20 µM (active) in experiment [1], 8.29 µM (active) in experiment [2], 7.23 µM (active) in experiment [4] and 8.81 µM (active) in experiment [5]. Moreover, the outcome in experiment [3] and in experiment [6] was inactive.
In the case of `CCOC(=O)COc1cc(-c2nn(C)c(OC(F)F)c2Cl)c(F)cc1Cl`, the result in experiment [1], in experiment [2], in experiment [3], in experiment [4], in experiment [5] and in experiment [6] was inactive.
`Cc1cc(C2CC2)nc(Nc2ccccc2)n1`: the outcome in experiment [1], in experiment [3] and in experiment [5] was inactive. Besides, the values for the AC50 in experiment [2], in experiment [4] and in experiment [6] were 34.4 µM (active), 7.66 µM (active) and 15 µM (active), respectively.
As for `COP(=O)(OC)OC(Br)C(Cl)(Cl)Br` (centres undefined), the AC50 in experiment [2] is 22.7 µM (active); in experiment [3] it was 36.8 µM (active); in experiment [4], 14.7 µM (active); in experiment [5] it was 22.9 µM (active); in experiment [6] it was 30.4 µM (active).
`COc1cc(OC)nc(Sc2cccc(Cl)c2C(=O)O)n1`: the result in experiment [1], in experiment [2], in experiment [3], in experiment [4], in experiment [5] and in experiment [6] was inactive.
For the compound `O=C(O)c1cc(Oc2ccc(C(F)(F)F)cc2Cl)ccc1[N+](=O)[O-]`, the result in experiment [1], in experiment [2], in experiment [3], in experiment [4], in experiment [5] and in experiment [6] was inactive.
For the compound `C=C(C)[C@H]1Cc2c(ccc3c2O[C@@H]2COc4cc(OC)c(OC)cc4[C@@H]2C3=O)O1`, the AC50 in experiment [1] is 16.7 µM (active); in experiment [2], 4.05 µM (active); in experiment [3], 27.2 µM (active); in experiment [5], 1.61 µM (active); in experiment [6], 5.52 µM (active). The result in experiment [4], in experiment [7] and in experiment [8] was inactive.
